For test [1], the system named is Plasmodium falciparum Sir2 (PF13_0152, Sir2A). Description: Plasmodium falciparum Sir2A binding compounds – biochemical, small-molecule microarray, 635 nm fluorescence, primary screen (AID 1098).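 Further: score merges spot fluorescence intensity with its signal-to-noise ratio.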 The conditions noted are these: fluorescence 635 nm, higher = more signal.
A short description of test [2]: probe aDKK1 binding to arrayed compounds – biochemical, biotinylated probe, 635/667 nm fluorescence, primary screen (AID 1099).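 Further: score merges 667nm spot fluorescence with signal to noise across triplicate slides.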 The conditions noted are these: small-molecule microarray, higher = more signal.
Test [3] is described as follows: probe aCHRDL2 binding to arrayed compounds – biochemical, biotinylated probe, 635/667 nm fluorescence, primary screen (AID 1100). Conditions: small-molecule microarray, higher = more signal.
The nature of test [4]: change in splice reporter luminescence, either direction, cell-based, HEK293, spliceosome inhibition project, primary screen (AID 1101).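 Further: HEK293 cells carrying a splicing-competent luciferase reporter gene; test concentration not given here.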 Conditions: HEK293 splicing luciferase reporter, 24 h, higher = more signal, called active from +8 up or from −8 down. Background: A reporter such as luciferase makes a cellular process visible.
Test [5] deals with Fibroblast growth factor 10 (Homo sapiens) (UniProt O15520). The test is described as follows: compounds binding fibroblast growth factor 10 – biochemical, small-molecule microarray, 635 nm fluorescence, primary screen (AID 1102). The conditions noted are these: FGF10 binding, fluorescence 635 nm, higher = more signal.
The subject of test [6] is glycogen synthase kinase-3 (GSK3A per assay name; protocol says GSK3B). Description: compounds binding glycogen synthase kinase-3 – biochemical, small-molecule microarray, 635 nm fluorescence, GSK3A, primary screen (AID 1103). Further: the record names both GSK3A and GSK3B. The conditions noted are these: fluorescence 635 nm, higher = more signal.
Test [7] has as its target Epidermal growth factor receptor (Homo sapiens) (UniProt P00533). The test is described as follows: compounds binding epidermal growth factor receptor – biochemical, small-molecule microarray, 635 nm fluorescence, primary screen (AID 1104).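 Further: score merges 667 nm emission intensity with spot signal to noise over triplicate slides.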 The conditions noted are these: EGFR binding, higher = more signal.
Test [8] concerns the target Follistatin-related protein 3 (Homo sapiens) (UniProt O95633). Description: compounds binding follistatin-related protein 3 – biochemical, small-molecule microarray, 635 nm fluorescence, primary screen (AID 1105).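 Further: score merges emission near 667 nm and signal to noise per printed spot across three slides.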 Conditions: FSTL3 binding, higher = more signal.
Test [9] concerns the target Dickkopf-related protein 1 (Homo sapiens) (UniProt O94907). Description: small molecules binding DKK1 protein – biochemical, small-molecule microarray, 635 nm fluorescence scan, primary screen (AID 1106).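 Further: score merges emission near 667 nm with signal to noise over three replicate slides.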 Conditions: higher = more signal.
In test [10] the test system is Inhibin beta A chain (activin A). Description: small molecules binding activin A – biochemical, small-molecule microarray, 635 nm fluorescence scan, primary screen (AID 1107).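 Further: mouse activin A protein probed at 4.33 µg/mL on printed slides; score merges bound-protein fluorescence near 667 nm with spot signal-to-noise.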 The conditions noted are these: INHBA, higher = more signal.
For test [11], the system named is Human papillomavirus type 1a protein E7 (residues 44-93). The test is described as follows: small molecules binding HPV E7 44-93 – biochemical, small-molecule microarray, residues 44-93, 635 nm fluorescence, primary screen (AID 1108).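 Further: E7 fragment applied at 1 µg/mL in TBST for 1 h at 4 C; score combines spot fluorescence with its signal to noise ratio.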 Conditions: fluorescence 635 nm, higher = more signal.
The nature of test [12]: hepatitis C replication reporter changes, two-sided – Huh7 cells, luciferase reporter, HCV replication inhibitor project, primary screen (AID 1109).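 Further: huh7 hepatoma cells harbouring a luciferase neomycin HCV replicon reporter; luciferase luminescence as measure of HCV replicon replication; test concentration not given here.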 Conditions: Huh7 HCV replicon luciferase reporter, 48 h; higher = more signal.
For test [13], the target named is Left-right determination factor 2 (Homo sapiens) (UniProt O00292). The test is described as follows: small molecules binding LEFTY2 protein – biochemical, small-molecule microarray, 635 nm fluorescence scan, primary screen (AID 1110). The conditions noted are these: higher = more signal.
For test [14], the target named is Calmodulin-1 (Homo sapiens) (UniProt P0DP23). The test is described as follows: small molecules binding calmodulin-1 with EGTA – biochemical, small-molecule microarray, Cy5-labelled CALM1, profiling panel (AID 1111).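 Further: labelled calmodulin applied in Tris saline Tween buffer holding calcium plus EGTA and DTT.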 The conditions noted are these: Cy5-CALM1 binding fluorescence, higher = more signal.
Test [15] shares this target. Description: small molecules binding Ca-loaded calmodulin-1 – biochemical, small-molecule microarray, Cy5-labelled CALM1, plus calcium, artefact control for SMM control-protein annotation, profiling panel (AID 1112).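 Further: score merges spot fluorescence with signal to noise from triplicate slides.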 The conditions noted are these: Cy5-CALM1 binding fluorescence, higher = more signal.
The nature of test [16]: probe aWnt5a binding to arrayed compounds – biochemical, biotinylated probe, 635/667 nm fluorescence, primary screen (AID 1113).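 Further: score merges 667 nm fluorescence intensity with signal-to-noise per printed feature.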 Conditions: small-molecule microarray, higher = more signal.
Test [17] is described as follows: probe aShh binding to arrayed compounds – biochemical, biotinylated probe, 635/667 nm fluorescence, primary screen (AID 1114).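 Further: probe is biotin-labelled aShh protein from a stem cell growth factor screen; measures binding of labelled protein to compounds printed on the slide; score merges feature fluorescence at 667 nm with signal-to-noise.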 The conditions noted are these: small-molecule microarray, higher = more signal.
Test [18] in a line: probe aNog binding to arrayed compounds – biochemical, biotinylated probe, 635/667 nm fluorescence, primary screen (AID 1115).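 Further: probe is biotinylated aNog protein used at 0.15 µg/mL for 1 h at 4 C; z-score combines 667 nm fluorescence of each spot with its signal to noise.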 Conditions: small-molecule microarray, higher = more signal.
Test [19] has as its target Torsin-1A-interacting protein 1 (Homo sapiens) (UniProt Q5JTV8). Description: compound microarray binding of lysate hLAP1 – cell lysate, small-molecule microarray, COS7 lysate, 635/667 nm fluorescence, primary screen (AID 1116). The conditions noted are these: 635 nm fluorescence, higher = more signal.
Test [20] addresses Alpha-bungarotoxin (Bungarus multicinctus) (UniProt P60615). Description: compounds binding labelled alpha-BTX control protein – biochemical, small-molecule microarray, Alexa647 label, 635/667 nm fluorescence, artefact control for SMM control protein annotation, profiling panel (AID 1117). Conditions: alpha-BTX-A647 binding fluorescence, higher = more signal.

Activity calls are given as the source filed them.

Sequence of Torsin-1A-interacting protein 1 (Homo sapiens) (Q5JTV8 whole entry, looked up): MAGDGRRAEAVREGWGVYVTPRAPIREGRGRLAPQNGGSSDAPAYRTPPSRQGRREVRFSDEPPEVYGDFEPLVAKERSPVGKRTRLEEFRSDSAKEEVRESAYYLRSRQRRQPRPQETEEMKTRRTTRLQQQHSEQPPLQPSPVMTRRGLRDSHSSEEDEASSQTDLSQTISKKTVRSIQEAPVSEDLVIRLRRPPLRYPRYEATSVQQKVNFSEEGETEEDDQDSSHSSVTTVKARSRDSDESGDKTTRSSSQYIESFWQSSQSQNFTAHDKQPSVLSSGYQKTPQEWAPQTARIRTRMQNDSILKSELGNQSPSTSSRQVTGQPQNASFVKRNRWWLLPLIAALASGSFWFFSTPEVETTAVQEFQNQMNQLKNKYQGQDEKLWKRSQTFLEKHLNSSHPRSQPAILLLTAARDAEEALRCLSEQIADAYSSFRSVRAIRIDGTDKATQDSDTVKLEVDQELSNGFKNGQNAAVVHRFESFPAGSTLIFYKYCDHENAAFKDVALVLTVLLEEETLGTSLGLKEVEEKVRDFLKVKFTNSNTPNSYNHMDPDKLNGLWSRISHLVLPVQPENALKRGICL
Sequence of Follistatin-related protein 3 (Homo sapiens) (O95633 whole entry, looked up): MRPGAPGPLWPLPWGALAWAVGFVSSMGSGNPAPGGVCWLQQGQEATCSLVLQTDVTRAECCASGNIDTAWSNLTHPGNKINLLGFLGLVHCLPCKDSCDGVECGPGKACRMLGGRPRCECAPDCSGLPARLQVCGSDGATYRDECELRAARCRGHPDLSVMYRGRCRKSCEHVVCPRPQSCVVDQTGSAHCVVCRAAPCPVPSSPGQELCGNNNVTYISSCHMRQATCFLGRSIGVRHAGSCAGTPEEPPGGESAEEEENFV
Sequence of Alpha-bungarotoxin (Bungarus multicinctus) (P60615 whole entry, looked up): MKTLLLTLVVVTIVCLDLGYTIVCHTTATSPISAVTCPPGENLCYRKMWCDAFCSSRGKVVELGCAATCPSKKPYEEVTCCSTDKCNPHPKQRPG
Sequence of Left-right determination factor 2 (Homo sapiens) (O00292 whole entry, looked up): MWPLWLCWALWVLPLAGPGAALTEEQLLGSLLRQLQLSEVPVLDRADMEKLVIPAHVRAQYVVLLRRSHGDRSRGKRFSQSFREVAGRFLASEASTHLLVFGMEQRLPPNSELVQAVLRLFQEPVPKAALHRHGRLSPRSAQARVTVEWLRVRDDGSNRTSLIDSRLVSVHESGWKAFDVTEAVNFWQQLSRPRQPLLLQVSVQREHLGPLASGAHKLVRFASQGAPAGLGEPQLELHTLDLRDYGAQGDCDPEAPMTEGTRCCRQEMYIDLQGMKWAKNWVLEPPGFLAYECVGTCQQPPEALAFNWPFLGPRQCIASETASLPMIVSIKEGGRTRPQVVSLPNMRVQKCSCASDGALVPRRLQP
Sequence of Dickkopf-related protein 1 (Homo sapiens) (O94907 whole entry, looked up): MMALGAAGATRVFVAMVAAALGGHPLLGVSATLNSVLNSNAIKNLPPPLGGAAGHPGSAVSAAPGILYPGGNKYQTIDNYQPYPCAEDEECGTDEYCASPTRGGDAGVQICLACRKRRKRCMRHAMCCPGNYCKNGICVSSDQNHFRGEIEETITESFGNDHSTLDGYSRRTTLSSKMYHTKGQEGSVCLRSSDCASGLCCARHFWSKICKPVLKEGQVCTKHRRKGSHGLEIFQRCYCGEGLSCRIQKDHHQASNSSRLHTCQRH
Sequence of Fibroblast growth factor 10 (Homo sapiens) (O15520 whole entry, looked up): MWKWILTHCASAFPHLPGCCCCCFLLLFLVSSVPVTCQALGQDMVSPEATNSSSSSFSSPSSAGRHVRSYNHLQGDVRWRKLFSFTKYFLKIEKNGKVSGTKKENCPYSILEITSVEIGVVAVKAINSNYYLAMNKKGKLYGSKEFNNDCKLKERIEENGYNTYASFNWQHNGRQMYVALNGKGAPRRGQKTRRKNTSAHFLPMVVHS
Sequence of Epidermal growth factor receptor (Homo sapiens) (P00533 whole entry, looked up): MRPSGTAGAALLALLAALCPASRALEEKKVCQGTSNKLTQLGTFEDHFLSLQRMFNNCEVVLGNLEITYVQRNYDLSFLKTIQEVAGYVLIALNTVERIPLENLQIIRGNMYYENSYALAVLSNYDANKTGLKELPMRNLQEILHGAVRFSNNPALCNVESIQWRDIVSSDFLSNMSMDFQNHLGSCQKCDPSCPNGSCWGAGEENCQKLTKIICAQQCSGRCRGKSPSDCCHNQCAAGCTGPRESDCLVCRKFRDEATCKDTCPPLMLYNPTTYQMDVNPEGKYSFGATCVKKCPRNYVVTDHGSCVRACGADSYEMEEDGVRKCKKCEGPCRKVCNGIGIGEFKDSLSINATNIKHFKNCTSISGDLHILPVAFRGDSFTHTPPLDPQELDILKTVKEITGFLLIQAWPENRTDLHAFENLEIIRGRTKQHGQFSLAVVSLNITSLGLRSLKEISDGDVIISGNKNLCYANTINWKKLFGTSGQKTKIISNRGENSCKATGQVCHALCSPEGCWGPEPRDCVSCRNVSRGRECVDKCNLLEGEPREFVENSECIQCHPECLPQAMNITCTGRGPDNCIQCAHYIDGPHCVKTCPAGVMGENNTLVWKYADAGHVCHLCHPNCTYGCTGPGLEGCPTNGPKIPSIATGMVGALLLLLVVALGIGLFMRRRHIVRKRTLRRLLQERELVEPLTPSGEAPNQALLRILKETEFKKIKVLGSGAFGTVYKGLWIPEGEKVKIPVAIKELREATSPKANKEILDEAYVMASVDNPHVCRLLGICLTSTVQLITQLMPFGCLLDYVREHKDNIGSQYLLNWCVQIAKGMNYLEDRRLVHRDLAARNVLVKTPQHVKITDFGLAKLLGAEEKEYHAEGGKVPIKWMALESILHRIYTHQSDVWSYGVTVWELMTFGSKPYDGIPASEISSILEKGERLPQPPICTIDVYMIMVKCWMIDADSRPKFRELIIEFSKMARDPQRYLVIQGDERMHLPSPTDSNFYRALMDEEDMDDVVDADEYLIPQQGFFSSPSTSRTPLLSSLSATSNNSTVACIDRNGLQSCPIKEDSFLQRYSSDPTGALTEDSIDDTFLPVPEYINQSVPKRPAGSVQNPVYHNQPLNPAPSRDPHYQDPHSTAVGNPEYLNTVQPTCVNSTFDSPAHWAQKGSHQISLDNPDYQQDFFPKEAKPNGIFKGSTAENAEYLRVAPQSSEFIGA

Consider `O=C1C2C=CC(C(O)c3ccc(B(O)O)cc3)N(Nc3ccc([N+](=O)[O-])cc3)C2C(=O)N1c1ccccc1` (stereo not given), for which the composite z-score in test [1] was found to be 0.76; in test [2] it was 0.627; in test [3] it was 0.642; in test [5], 1.11; in test [6], 1.19; in test [7] it was 0.415. Further, the composite z-score is 0.998 in test [8]; -0.0757 in test [9]; 0.0102 in [10]; 1.38 in [11]; 0.528 in [13]; 0.394 in [14]. Moreover, the composite z-score in test [15] is 0.218; in test [16], -0.0107; in [17], -0.0146; in test [18], 0.46; in [19] it was 0.151; in test [20] it was 0.435. In addition, the z-score was 0.98 (inactive) in test [4] and -4.39 in [12].

Consider `O=C1OCCC=C[C@H]2OC34C=CCN(c5ccc6ccccc6c5)C(=O)[C@H]3N(CCCCCCO)C(=O)[C@@H]4C12` (stereo not given in full), for which the composite z-score in [1] was 0.924; in test [2], -0.0082; in test [3], 0.187; in test [5] it was -0.916; in [6], -0.817; in test [7], -1.07. Also, the composite z-score is -0.917 in test [8]; -1.26 in test [9]; 0.56 in test [10]; 0.404 in [11]; -0.431 in test [13]; -0.611 in test [14]. The composite z-score in test [15] was -0.321; in test [16] it was -0.176; in test [17] it was -0.0337; in test [18], -0.201; in test [19], 0.164; in [20] it was -1.37. In addition, the z-score in test [4] is -0.225 (inactive); in [12] it was 0.0919.

`C=CC[C@@]1(C(=O)NCc2ccccc2)N=C(c2ccc(OCCCO)cc2)O[C@@H]1c1ccccc1CN=[N+]=[N-]`: the composite z-score was 1.1 in test [1]; 0.9 in [2]; 0.953 in test [3]; 1.15 in test [5]; 0.0389 in test [6]; -0.282 in test [7]. Also, the composite z-score in test [8] was 0.849; in [9] it was 0.0805; in test [10], 0.835; in [11], 1.41; in [13], -0.511; in test [14], 1.13. Also, the composite z-score in test [15] is 0.429; in test [16] it was 0.0676; in [17], 0.448; in [18], 0.622; in test [19], 1.1; in [20] it was 1.28. Also, the z-score was 0.147 (inactive) in [4] and -2.31 in test [12].

As for `Cc1ccc(S[C@]2(C(=O)NCCCN(C)C)CC(=O)N(Cc3ccccc3)[C@@H]2c2ccc(CO)cc2)cc1`, the composite z-score is -1.43 in test [1]; 0.938 in [2]; 1.15 in test [3]; -1.01 in [5]; -0.726 in [6]; -1.03 in test [7]. In addition, the composite z-score in [8] was -1.26; in test [9], -0.909; in test [10], 0.591; in test [11], -0.364; in [13], -1.03; in test [14], -0.676. For the same compound, the composite z-score in test [15] was -0.674; in [16], -0.184; in test [17], -0.145; in [18], 0.604; in test [19], 1.17; in [20], 0.75. Further, the z-score in [4] is -0.522 (inactive); in test [12], -1.7.

`COCCOC(=O)N1C(=O)[C@@]2(c3cc(C#CC4=CCCCC4)ccc31)[C@H](c1ccc(OCCO)cc1)N1[C@H](c3ccccc3)[C@H](c3ccccc3)OC(=O)[C@H]1[C@@H]2C(=O)Nc1nc2ccccc2s1`: the composite z-score in test [1] is 0.581; in test [2], 0.0643; in test [3], 0.153; in test [5] it was 1.08; in test [6], 1.29; in [7], 0.287. Besides, the composite z-score was found to be 1.12 in test [8]; 0.521 in test [9]; 0.462 in test [10]; 1.23 in [11]; 0.172 in test [13]; 1.57 in test [14]. Besides, the composite z-score in test [15] was -0.386; in test [16], -0.001; in test [17] it was 0.275; in test [18], -0.45; in test [19], 0.993; in [20] it was 0.656. Further, the z-score in test [4] was -0.831 (inactive); in [12] it was -1.87.

The values above are taken from PubChem BioAssay.
